Measured values from PubChem BioAssay (NCATS).
Values without a mark were called inactive. Records with an inconclusive call do not appear. Entries that show only a call come without a potency. For some assays here: Potency and affinity values are given separately. Active and inactive are the calls of the source. Unless noted, how the calls were made is not given here.

Experiments:
[1] = Ebola virus entry assay, ratio channel
[2] = Ebola virus entry assay, green channel fluorescence
[3] = Ebola virus entry assay, reporter ratio channel; AC50: Channel type: primary unless noted; outcome: Channel type: primary unless noted
[4] = Ebola virus entry assay, blue channel (ratio component)
[5] = qHTS assay for measurement of the activity of small molecule inhibitors on Zika virus induced Caspase-3 activity in human iPSC derived neural progenitor cells (hNPCs) (AID 1224857; active means well fitted curve in the direction sought with a large enough effect; an effect the other way counts as inactive or inconclusive; further: nearly all actives have a fitted effect of over 65% in size); conditions: hNPCs ZIKV-induced caspase-3/7, Caspase-Glo luminescence, 6 h; series mostly up to 45.7 µM
How it was run: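 Pretreat hNPCs with compound 1 h; infect ZIKV 2 FFU/cell; 6 h 37 C, 5% CO2; Caspase-Glo 3/7, 30 min RT; luminescence; normalize to no-virus and virus-only wells.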

[6] = qHTS assay for measurement of the activity of small molecule inhibitors on Zika virus induced Caspase-3 activity in human astrocytoma cells (AID 1224859; active means well fitted curve in the direction sought with a large enough effect; an effect the other way counts as inactive or inconclusive); conditions: SNB-19 ZIKV-induced caspase-3/7, luminescence, 6 h; series mostly up to 45.7 µM
How it was run: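 Human SNB-19 astrocytoma cells in RPMI 1640 with 10% FBS receive compound one hour ahead of Zika virus at 2 FFU/cell. After 6 h infection, caspase-3/7 activity is detected by Caspase-Glo luminescence.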

[7] = qHTS assay to identify small molecule inhibitors of chordoma cells - UCH-1 (AID 1259355; active means well fitted curve in the direction sought with a large enough effect; an effect the other way counts as inactive or inconclusive; further: nearly all actives have a fitted effect of over 55% in size); conditions: UCH-1 chordoma viability, CellTiter-Glo, 48 h, combination; series mostly up to 46.1 µM
How it was run: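 800 cells/well, overnight attach; compounds pinned at 15 concs, then auranofin/camptothecin/doxorubicin/rubitecan/topotecan combo added; 48hr 37 C, 5% CO2; CellTiter-Glo, 30min RT, luminescence.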

[8] = qHTS assay to identify small molecule inhibitors of chordoma cells - UCH-2 (AID 1259356; active means well fitted curve in the direction sought with a large enough effect; an effect the other way counts as inactive or inconclusive); conditions: UCH-2 chordoma viability, CellTiter-Glo ATP luminescence, 48 h; series mostly up to 46.1 µM

CC(C)=CC1C(C(=O)OCN2C(=O)C3=C(CCCC3)C2=O)C1(C)C (stereo unspecified)
outcome [1]: inactive | outcome [2]: inactive | outcome [3]: inactive | outcome [4]: inactive | outcome [5]: inactive | outcome [6]: inactive | outcome [7]: inactive | outcome [8]: inactive

Clc1ccc(C(c2ccc(Cl)cc2)C(Cl)(Cl)Cl)cc1
outcome [1]: inactive | outcome [2]: inactive | outcome [3]: inactive | outcome [4]: inactive | outcome [6]: inactive | outcome [7]: inactive | outcome [8]: inactive

Clc1cccc(SC2CCNCC2)n1
outcome [1]: inactive | outcome [2]: inactive | outcome [3]: inactive | outcome [4]: inactive | outcome [6]: inactive | outcome [7]: inactive | outcome [8]: inactive

CC(=O)NC1CCSC1=O (stereo unspecified)
outcome [1]: inactive | outcome [2]: inactive | outcome [3]: inactive | outcome [4]: inactive | outcome [5]: inactive | outcome [6]: inactive | outcome [7]: inactive | outcome [8]: inactive

COP(=S)(OC)Oc1ccc(SC)c(C)c1
outcome [1]: inactive | outcome [2]: inactive | outcome [3]: inactive | outcome [4]: inactive | outcome [5]: inactive | outcome [6]: inactive | outcome [7]: inactive | outcome [8]: inactive

C#C[C@]1(O)CC[C@H]2[C@@H]3CCC4=CC(=O)CC[C@]4(C)[C@H]3CC[C@@]21C
outcome [1]: inactive | outcome [2]: inactive | outcome [3]: inactive | outcome [4]: inactive | outcome [5]: inactive | outcome [6]: inactive | outcome [7]: inactive | outcome [8]: inactive

CN1CC[C@]23c4c5ccc(O)c4O[C@H]2[C@@H](O)C=C[C@H]3[C@H]1C5
outcome [1]: inactive | outcome [2]: inactive | AC50 [3]: 35.5 µM (active) | outcome [6]: inactive

CC(C)NC(C)C
outcome [1]: inactive | outcome [2]: inactive | outcome [3]: inactive | outcome [4]: inactive | outcome [6]: inactive | outcome [7]: inactive | outcome [8]: inactive

C=CCN1C[C@H](C)N([C@H](c2ccc(C(=O)N(CC)CC)cc2)c2cccc(OC)c2)C[C@H]1C
outcome [1]: inactive | outcome [2]: inactive | outcome [3]: inactive | outcome [4]: inactive | outcome [5]: inactive | outcome [6]: inactive | outcome [7]: inactive | outcome [8]: inactive

COP(=S)(OC)Oc1ccc(S(=O)(=O)N(C)C)cc1
outcome [1]: inactive | outcome [2]: inactive | outcome [3]: inactive | outcome [4]: inactive | outcome [5]: inactive | outcome [6]: inactive | outcome [8]: inactive

COc1c2c(cc3c1OCO3)CCN(C)C2
outcome [1]: inactive | outcome [2]: inactive | outcome [3]: inactive | outcome [4]: inactive | outcome [5]: inactive | outcome [6]: inactive | outcome [8]: inactive

CCC(C)(C)c1ccc(O)cc1
outcome [1]: inactive | outcome [2]: inactive | outcome [3]: inactive | outcome [4]: inactive | outcome [5]: inactive | outcome [6]: inactive | outcome [7]: inactive | outcome [8]: inactive

COc1ccc2c(c1OC)C(=O)O[C@H]2[C@@H]1c2cc3c(cc2CCN1C)OCO3
outcome [1]: inactive | outcome [2]: inactive | outcome [3]: inactive | outcome [4]: inactive | outcome [5]: inactive | outcome [6]: inactive | outcome [8]: inactive

COP(=S)(OC)SCN1C(=O)c2ccccc2C1=O
outcome [1]: inactive | outcome [2]: inactive | outcome [3]: inactive | outcome [4]: inactive | outcome [6]: inactive | outcome [7]: inactive | outcome [8]: inactive

ClCCN1CCCC1
outcome [1]: inactive | outcome [2]: inactive | outcome [3]: inactive | outcome [4]: inactive | outcome [6]: inactive

O=c1[nH]c2ccccc2n1C1CCNCC1
outcome [1]: inactive | outcome [2]: inactive | outcome [3]: inactive | outcome [4]: inactive | outcome [6]: inactive

NNc1ccccc1
outcome [1]: inactive | outcome [2]: inactive | outcome [3]: inactive | outcome [4]: inactive | outcome [5]: inactive | outcome [6]: inactive | outcome [7]: inactive | outcome [8]: inactive

CCC1(CC)C(=O)C=CNC1=O
outcome [1]: inactive | outcome [2]: inactive | outcome [3]: inactive | outcome [4]: inactive | outcome [5]: inactive | outcome [6]: inactive | outcome [7]: inactive | outcome [8]: inactive

C[C@]12CCC(=O)C=C1CC[C@@H]1[C@@H]2CC[C@]2(C)C(=O)CC[C@@H]12
outcome [1]: inactive | outcome [2]: inactive | outcome [3]: inactive | outcome [4]: inactive | outcome [6]: inactive | outcome [7]: inactive | outcome [8]: inactive

CCCCC/C=C\C/C=C\C/C=C\C/C=C\CCCC(=O)NCC(=O)O
outcome [1]: inactive | outcome [2]: inactive | outcome [3]: inactive | outcome [4]: inactive | outcome [6]: inactive | activity, negative = inhibition [7]: -4.51% [at 4.2 µM] | activity change, negative = inhibition [8]: -22% [at 4.61 µM]

C[C@@H](N)[C@@H](O)c1ccccc1
outcome [1]: inactive | outcome [2]: inactive | outcome [3]: inactive | outcome [4]: inactive | outcome [5]: inactive | outcome [6]: inactive | outcome [7]: inactive | outcome [8]: inactive

CC(C)(C)NCC(O)c1cc(Cl)c(N)c(C(F)(F)F)c1 (stereo unspecified)
outcome [1]: inactive | outcome [2]: inactive | outcome [3]: inactive | outcome [4]: inactive | outcome [5]: inactive | outcome [6]: inactive | outcome [7]: inactive | outcome [8]: inactive

CN1C(=O)NC(=O)C(C)(C2=CCCCC2)C1=O (stereo unspecified)
outcome [1]: inactive | outcome [2]: inactive | outcome [3]: inactive | outcome [4]: inactive | outcome [6]: inactive | outcome [7]: inactive | outcome [8]: inactive

CCC(CC)(CNC(=O)CCCO)c1cccc(OC)c1
outcome [1]: inactive | outcome [2]: inactive | outcome [3]: inactive | outcome [4]: inactive | outcome [6]: inactive

CCN[C@H](C)Cc1cccc(C(F)(F)F)c1
outcome [1]: inactive | outcome [2]: inactive | AC50 [3]: 31.6 µM (active) | outcome [5]: inactive | outcome [6]: inactive

CC(C(=O)c1ccccc1)N(C)C (stereo unspecified)
outcome [1]: inactive | outcome [2]: inactive | outcome [3]: inactive | outcome [4]: inactive | outcome [6]: inactive

CCN[C@@H](C)Cc1cccc(C(F)(F)F)c1
outcome [1]: inactive | outcome [2]: inactive | outcome [3]: inactive | outcome [4]: inactive | outcome [6]: inactive

COC(=O)[C@@H](N)CCCN/C(N)=N/[N+](=O)[O-]
outcome [1]: inactive | outcome [2]: inactive | outcome [3]: inactive | outcome [4]: inactive | outcome [6]: inactive | outcome [7]: inactive | outcome [8]: inactive
